From ChEMBL document CHEMBL1201862, “PubChem BioAssay data set” (2004) come the findings set out here.

Hit rate of the full screen: of about 130,000 compounds, about 1,200 (0.92%) were called active. About 3% were inconclusive and are not listed. This is one part of a sample in which actives are shown more often than they occur. The calls are words filed in the database; no cut-off is given here.

The target in this assay is Cellular tumor antigen p53 (Homo sapiens) (UniProt P04637). Briefly: qHTS Screen for Compounds that Selectively Target Cancer Cells with p53 Mutations: Cytotoxicity of p53ts Cells at the Permissive Temperature. [Related pubchem assays: 902 ]. The class given is functional. For orientation: qHTS replaces the single test concentration by a dilution series.
Sequence of Cellular tumor antigen p53 (Homo sapiens) (P04637 whole entry, looked up): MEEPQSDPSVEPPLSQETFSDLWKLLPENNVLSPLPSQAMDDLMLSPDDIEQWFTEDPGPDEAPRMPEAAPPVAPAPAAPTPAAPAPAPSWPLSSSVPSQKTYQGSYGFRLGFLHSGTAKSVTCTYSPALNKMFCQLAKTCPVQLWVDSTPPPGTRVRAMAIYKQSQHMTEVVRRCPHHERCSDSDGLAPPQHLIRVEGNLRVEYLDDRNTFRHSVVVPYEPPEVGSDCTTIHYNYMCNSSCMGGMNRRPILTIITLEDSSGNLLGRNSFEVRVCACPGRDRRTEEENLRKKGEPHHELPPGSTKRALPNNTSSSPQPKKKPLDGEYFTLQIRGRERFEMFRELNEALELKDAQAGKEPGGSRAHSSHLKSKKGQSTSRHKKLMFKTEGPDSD
For `COc1ccccc1/C=C/C(=O)c1cccs1`, the Potency is 10 µM (active).

Take `O=C(/C=C/c1ccc(Cl)cc1)c1cccs1`: the Potency is 15.8 µM (active).
